This is a sample that favours compounds with a hit; in the whole collection about 13% have one here.
WT yeast gro inh: growth inhibition of WT strain, primary screen, mitochondrial fusion inhibitor project, WT and mutant strains, chemical genetic | mitochondrial fusion phenotypic screen | inhibition, % at 10 µM | 190,000 compounds, 2.1% hits; in the data active = inhibition above about 58%; tested in S. cerevisiae
CHOP inh: inhibitors of CHOP promoter induction, primary screen, cell-based, unfolded protein response, luciferase reporter | inhibition, % at 10 µM | 220,000 compounds, 3.8% hits | AID 2732, 2010 | CHO-K1 CHOP-promoter luciferase, tunicamycin-induced, 15-18 h;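 active = compounds that reduced the stress-induced luciferase reporter signal by more than about 70% of percent inhibition, limit read from the data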
RAM inhibit: inhibitors of the yeast RAM network, primary screen, dse1pr::URA3 reporter, 5-FOA selection; 190,000 compounds, 1.8% hits; S. cerevisiae dse1pr::URA3 reporter, 5-FOA growth OD615, 2 d; analog-sensitive cbk1-as2 kinase mutant strain; inhibition, % at 50 µM;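 active = inhibition above a set limit, 3 SD over mean compound inhibition, cut at about 8.4% in these data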;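 note: inhibition rescues growth on 5-FOA so higher OD means more RAM inhibition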
Lmaj promast: Leishmania major promastigote growth inhibition, primary screen. Leishmania major promastigotes, resazurin fluorescence viability. inhibition, % at 10 µM. 200,000 compounds, 9% hits. AID 1063, 2008; in the data active = inhibition above about 50%;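 note: promastigotes grown with compound for 44 hours at 28 °C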
Numbers stand for hits; – = inactive; · = no result given.

SMILES | WT yeast gro inh | CHOP inh | RAM inhibit | Lmaj promast
CC1(C)Cc2c(ccc3ccccc23)C2=C(C(=O)N3CCCC3)C(=O)C(=O)N21 | – | – | – | –
COc1ccc(C(=O)NCC(C)(C)SCc2c(C)cc(C)cc2C)cc1 | – | 73.4 | 9.3 | –
Cc1ccccc1CC1(CO)CCCN(Cc2cn[nH]c2-c2ccccc2)C1 (configuration not stated) | – | – | – | –
O=C(Nc1ccc(NC(=O)C2CCCCC2)nc1)c1ccco1 | – | – | – | 86
O=C(NC1CCN(C(=O)N2c3ccccc3Sc3ccccc32)CC1)c1ccco1 | – | – | – | –
CCOC(=O)C1(Cc2ccc(OC)cc2)CCN(C(=O)c2cncs2)CC1 | – | – | – | –
CN(C)S(=O)(=O)c1ccc(Cl)c(NC(=O)COC(=O)/C=C/c2cnc3ccccc3n2)c1 | · | – | · | ·
O=C(CSc1nnc(-c2ccccc2)o1)Nc1ccccc1F | – | – | – | –
O=C(Nc1ncc(S(=O)(=O)c2ccc([N+](=O)[O-])cc2)s1)c1cccc2ccccc12 | – | – | – | 100
O=C(N/N=C/c1cccnc1)c1cc2c(ccc3ccccc32)o1 | – | 91 | – | –
CCOc1ccc2nc(NS(=O)(=O)Cc3ccccc3)sc2c1 | – | – | – | –
Cc1ccc(C(=O)O/N=C\c2ccc(N3CCOCC3)c([N+](=O)[O-])c2)cc1 | – | – | – | –
COc1ccc(CCNC(=O)COC(=O)C23CC4CC(CC(Br)(C4)C2)C3)cc1 | – | – | – | 56
O=C(O)c1ccccc1/C=N/Nc1nc(N2CCCCC2)nc(N2CCCCC2)n1 | – | – | – | –
O=c1c2cnn(-c3ccccc3)c2nc(-c2cccs2)n1-c1cccc(Cl)c1 | – | – | – | –
Cc1ccc(NC(=S)N(Cc2cccs2)Cc2cc3cc(C)cc(C)c3[nH]c2=O)cc1 | – | – | – | 95
Cc1ccc(C)c(SCC(=O)OC/C(O)=C(\C#N)c2nc3ccccc3[nH]2)c1 | – | 95.0 | 8.5 | –
CC(C)(C)NC(=O)Cn1c(=O)c(=O)n(Cc2ccccc2)c2ccc(Cl)cc21 | – | – | – | 58
Cc1ccc(C(=O)O/N=C/c2c(Cl)n(C)c3ccccc23)cc1 | – | – | – | –
O=C(Nc1ccccc1)Nc1cccc(-c2cn3cccnc3n2)c1 | – | – | – | –
CC(C)Oc1ccccc1C1Nc2ccccc2C(=O)N1c1ccc2c(c1)OCCO2 (configuration not stated) | – | – | – | 62.7
CCC(=O)Nc1nc2ccccc2n1Cc1ccccc1Cl | · | – | · | ·
Cc1cccc(C(=O)Nc2ccccc2SCC(=O)Nc2ccc(C)c(Cl)c2)c1 | – | 73 | – | –
O=C(CSc1nnc2ccccn12)Nc1ccccc1C(=O)O | – | – | – | –
CC(C)(O)C#Cc1ccc(CN2CCN(CCc3ccccc3)C(CCO)C2)s1 (configuration not stated) | – | – | – | 80
SMILES | WT yeast gro inh | CHOP inh | RAM inhibit | Lmaj promast
CCn1cc(C(=O)O)c(=O)c2cnc(N3CCN(C(=S)Nc4ccccc4Cl)CC3)nc21 | · | – | · | ·
Cc1ccc(NC(=O)CN(C)C(=O)CSc2nc3ccccc3c(=O)n2Cc2ccco2)cc1 | – | – | – | 86.8
CC(=O)OCCCCON1C(=O)c2ccccc2C1=O | – | – | – | –
Cc1nn(C)cc1CN1CCCC(C(=O)c2ccc(-c3ccccc3)c(F)c2)C1 (configuration not stated) | – | – | – | 97
COc1ccccc1N1C(=O)C2C(C(=O)c3ccccc3)=NN(c3ccccc3OC)C2C1=O (configuration not stated) | · | – | · | ·
Fc1ccccc1COc1ccc(Br)cc1CNCc1cccnc1 | – | – | – | –
Cc1c(Cl)cccc1NC(=S)NCCCN(C)C | – | – | – | 82
CN(C)CCCOC(=O)c1sc2ccccc2c1Cl | – | – | – | 59
O=C(N/C(=C/c1ccc(Br)cc1)C(=O)N1CCCC1=O)c1ccco1 | – | – | – | –
COc1cc(C=O)c(Br)cc1OCc1ccc(C)cc1 | – | – | – | –
Cc1cc(C)c(C(=O)/C=C/c2cccs2)c(=O)[nH]1 | – | – | – | –
CCCNC(=O)CN(C)S(=O)(=O)c1ccc(F)cc1 | – | – | – | 64
Cc1ccc(CN(Cc2cc3cccc(C)c3[nH]c2=O)C(=S)NCCCN(C)C)cc1 | – | – | – | 62
O=Nc1c(-c2cccc([N+](=O)[O-])c2)nc2ncccn12 | · | – | · | ·
O=S(=O)(NCC1CCCO1)c1ccc(Cl)nc1 (configuration not stated) | · | – | · | ·
Cc1c(-c2ccc(/C=N/NC(=O)C(=O)Nc3ccccc3F)o2)cccc1[N+](=O)[O-] | · | – | · | ·
S=c1[nH]nc(-c2cc(-c3ccccc3)n[nH]2)n1/N=C/c1cccc(Cl)c1 | · | – | · | ·
COC(=O)c1cc(NS(=O)(=O)c2ccc(N3CCC(C)CC3)c([N+](=O)[O-])c2)cc(C(=O)OC)c1 | – | – | – | –
COc1ccc(Cc2nnc(NC(=O)CSc3ccccc3)s2)cc1OC | – | – | – | 51.3
Cc1ccccc1C(=O)NC(=S)Nc1ccc2[nH]c(=O)[nH]c2c1 | – | – | – | –
Cc1cc(C(=O)COC(=O)c2ccc[nH]c2=O)c(C)n1-c1ccc(F)cc1 | – | 75.2 | – | 69.5
O=C(N/N=C/c1ccc(-c2ccc(S(=O)(=O)Nc3ncccn3)cc2)o1)c1cc2ccccc2cc1O | – | – | – | 73
CC1=CC(=O)N(c2cccc(C(F)(F)F)c2)C1c1ccc(Cl)cc1 (configuration not stated) | – | – | – | –
O=C(C[n+]1cc(-c2ccccc2)n2c1CCCCC2)c1ccc(Cl)cc1 | – | – | – | 69.5
CC(/C=N/Nc1nc(N2CCCCC2)nc(N2CCCCC2)n1)=C\c1ccccc1 | – | 73 | – | –
SMILES | WT yeast gro inh | CHOP inh | RAM inhibit | Lmaj promast
CCC(C)C1C(C#N)=C(N)Oc2n[nH]c(C)c21 (configuration not stated) | – | – | – | 67
COc1ccccc1N(C(=O)c1cncc(Br)c1)c1nc(-c2ccc(C)cc2)cs1 | – | – | – | –
CC(C)C(NC(=O)c1ccc(C(C)(C)C)cc1)C(=O)NC1=NCCS1 (configuration not stated) | 63 | – | – | –
O=C(CSc1nnc(COc2ccc(Cl)cc2)o1)N1c2ccccc2CCc2ccccc21 | – | · | – | 67
Cc1ccc(NC2=NCC(Cc3ccc(Br)cc3)S2)cc1 (configuration not stated) | – | 74.2 | – | –
CCOC(=O)c1c(NC(=O)c2ccc(C)cc2)sc2c1CC(C)(C)OC2 | – | – | 10 | 61
Cc1ccccc1N(C(=O)Cn1nnc(-c2cccs2)n1)C(C(=O)NCCC(C)C)c1ccco1 (configuration not stated) | – | – | – | –
COC(=O)C1=C(C)N(c2ccccc2)/C(=C/c2cccs2)C1=O | – | – | – | 51
O=C(CC1CC2CCC1C2)OCC(=O)c1c[nH]c2ccccc12 (configuration not stated) | – | – | – | 72
Cc1ccc(/C=C/C2=NN(Cc3ccccc3Cl)C(=O)CC2)cc1 | 59 | 74 | – | –
O=NN(CCc1ccncc1)c1ccc(OCc2ccccc2)cc1 | – | – | – | 86
COc1ccc(C2C(C#N)=C(N)N(c3cccnc3)C3=C2C(=O)CC(C)(C)C3)cc1OC (configuration not stated) | – | – | – | –

Compound activity from PubChem.
